In this test the test system is Plasmodium falciparum. Nature of the test: Plasmodium falciparum sporozoite viability assay. In kind it is functional, organism-based. Also noted: scale not given: in the data most compounds retested in dose-response had high values.

“And” between values parts separate entries of the source, which are not always exact repeats. Equal entries are not always repeated. The campaign covered roughly 34,000 compounds. About 290 (0.85%) showed an effect of 50% or more. The sample as a whole holds a higher share of strong results than the screen did.

The values that follow come from ChEMBL document CHEMBL3988442, “University of Dundee, Small-Polar-MMV Screening Library” (2021).

Turning to `COc1cc(N2C[C@@H]3COC[C@]3(COCc3ccccn3)C2)ncn1.O=C(O)C(F)(F)F.O=C(O)C(F)(F)F`, the “Percent Effect” value is reported as 7.967%.
The same measure, in the same setting: next, `CC(C)C[C@H](N)COc1cccc(F)c1Oc1cccc(Cl)c1`: 0.9974%; `O=C(C1=CCCC1)N1C[C@@H]2COC[C@]2(COc2ncccc2F)C1.O=C(O)C(F)(F)F`: 10.29%; `COC1CN(C(=O)CC(C)C)CCC(=O)N(C)c2ccccc21` (stereo unspecified): -36.78%.
On the same count and under the same terms, the value for `Cc1cc(-c2cc(F)ccc2C(=O)O)nc(C2CCCCN2C(C)C)n1` (stereo unspecified) was 4.863%; that for `COc1cccc(Nc2nc(N3CCCC3)nc3c2CNCC3)c1.Cl` was 4.348%.
Same read-out and setting: the value for `NC(=O)C1CN(C(=O)Nc2ccc(SC(F)(F)F)cc2)CCO1` (stereo unspecified) was 26.37%; that for `CCC(O)CN1CCN(C(=O)c2sccc2OC)CC1` (stereo unspecified) was 5.511%.
`CCC(=O)Nc1ccc(N2CCC(OC)CC2)c(C(F)(F)F)c1`: the “Percent Effect” value is given as 1.93%.
The same measure, in the same setting: next, `CN(C)c1cc(C(=O)N2CCN(c3cc(C#N)ccn3)CC2)ccn1`: 0.09769%; `CCNC(=O)C(C)NC(=O)c1cnc(-c2ccc(C)cc2C)s1` (stereo unspecified): 5.538%.
Turning to `Cn1cnc2c1CCN(Cc1csc(-c3ccsc3)n1)C2`, the “Percent Effect” value (10 mM as filed; unlikely as a test dose) was 58.75% and 42.56% and 36.07%.
As for `CCc1nnc2n1CCN(CCC(=O)Nc1sccc1C#N)C2`, the “Percent Effect” value is 5.694%.
On the same count and under the same terms, next, `Cc1cc(C)n(CC2CCCCN2CC(=O)NC2CCOCC2)n1` (stereo unspecified): 14.15%; `Cc1cccc(NC(=O)c2sccc2C)n1`: 7.103%.
Still for that read-out and setting: next, `CN(C)C(=O)NCC1CC2(CO1)CN(c1nncs1)C2` (stereo unspecified): 9.107%; `CC(C)COCc1cncc2c1CCN(C(=O)c1cscn1)C2.O=C(O)C(F)(F)F`: 5.063%.
Regarding `c1ccc(-c2nc(CN3CCOC(Cn4cncn4)C3)cs2)cc1` (stereo unspecified), the “Percent Effect” value (10 mM as filed; unlikely as a test dose) is 57.17% and 32.5% and 36.71%.
As for `Cn1cnc2c1CCN(Cc1nc(-c3ccco3)no1)C2`, the “Percent Effect” value (10 mM as filed; unlikely as a test dose) was 12.07% and 12.49%.
On the same count and under the same terms, the value for `COc1ccc(CNCc2c(C)nn(C)c2N2CCOCC2)cc1` was -16.18% and -2.312% and -16.24%; that for `FC(F)(F)Oc1ccc(-c2noc([C@@H]3Cc4nc[nH]c4CN3)n2)cc1` was 93.02% and 93.75%.
With `COCC(=O)N1CCN(Cc2csc(-c3ncccn3)n2)CC1`, the “Percent Effect” value (10 mM as filed; unlikely as a test dose) was -31.63% and -33.22% and -17.89%.
Same read-out and setting: the value for `Cc1ccc(CNC2CCCc3c2cnn3C)s1.Cl` (stereo unspecified) was -10.87% and -25.98% and -25.69%.
Take `CNC(=O)CCNC(=O)CCc1c(C)nc2cc(O)nn2c1C`: the “Percent Effect” value was 8.263%.
As to `COc1ccc2cc(C3CN(C(=O)COC(C)C)CCO3)ccc2c1` (stereo unspecified), where the note is “10 mM as filed; unlikely as a test dose”, the “Percent Effect” value is 38.96% and 58.61% and 49.31%.
Turning to `CC(NC(=O)NCCn1ccnc1)c1ccc2c(c1)OCCO2` (stereo unspecified), the “Percent Effect” value stood at -2.596%.
The same measure, in the same setting: the value for `Cc1cnn(CC2CCCN2CC(=O)Nc2nc(C)cs2)c1` (stereo unspecified) was 7.289%; that for `O=C(C1CCOC1)N1C[C@H]2CN(Cc3cccc(F)c3)C(=O)[C@H]2C1` (stereo partly specified) was 12.32%.
For `Cc1nc(CN2CCc3c(nc(C4CC4)n3C)C2)nc2ccccc12`, the “Percent Effect” value (10 mM as filed; unlikely as a test dose) is -16.27% and -10.13%.
Still for that read-out and setting: the value for `COCc1noc(-c2ccc(N3CCCCC3CO)nc2)n1` (stereo unspecified) was 100.3% and 99.37% and 102%.
With `Cc1cnn(C2CCCN(C(=O)Cc3ccc(C)s3)C2)c1` (stereo unspecified), the “Percent Effect” value is recorded as 7.18%.
For `Cl.NC[C@H]1CC[C@H](c2c(C(N)=O)sc3ccccc32)CC1`, the “Percent Effect” value turned out to be -7.353%.
Take `Cc1cc(OCC(=O)N2CCCC(c3noc(C(C)C)n3)C2)no1` (stereo unspecified): the “Percent Effect” value came out at 2.432%.
Still for that read-out and setting: the value for `Cc1nn(C)c(Cl)c1C1CCCN1C(=O)c1cc(C2CC2)on1` (stereo unspecified) was 6.06%; that for `O=C(c1cc(Cl)c[nH]1)N(CCCO)Cc1cccnc1` was -9.649%.
For the molecule `CNC(=O)Cc1ccc(NC(=O)NC(C)C(C)C)cc1` (stereo unspecified), the “Percent Effect” value (10 mM as filed; unlikely as a test dose) is -4.587% and -4.397% and -12.09%.
Still for that read-out and setting: next, `Cc1ccc(Nc2nccc(C3CCCN(CC(=O)N(C)C)C3)n2)nc1` (stereo unspecified): 76.43% and 66.32% and 68.98%.
Still for that read-out and setting: the value for `O=C(Nc1cc(CCC2CCN(CCO)CC2)ccn1)c1ccccn1` was 45.19% and 58.77% and 35.89%.
With `c1csc(-c2noc(CN3CCCCC3Cn3cccn3)n2)c1` (stereo unspecified), the “Percent Effect” value (10 mM as filed; unlikely as a test dose) is 24.36% and 19.77% and 16.14%.
Still for that read-out and setting: the value for `O=C(NC1=NCCCN1c1ccc(Cl)cc1)c1cccc(Cl)c1` was -9.725% and -15.1% and -5.453%.
As for `Cc1cc(-c2cnc(N3CCNC(=O)C3)nc2-c2sccc2C)on1`, the “Percent Effect” value is recorded as 7.472%.
The same measure, in the same setting: the value for `CNc1cncc(C2CCCN2S(=O)(=O)c2ccccc2F)n1` (stereo unspecified) was 7.397%.
On the same count and under the same terms, the value for `Cc1cncnc1C1CCN(CC2CC2)CC1` was 1.471%; that for `CCCc1cc(CNC(=O)C2CCOc3ccccc3C2)on1` (stereo unspecified) was 10.71%.
As to `O=C1NCC2=C1C(c1ccc(O)cc1)Nc1ccccc1N2` (stereo unspecified), the “Percent Effect” value is -23.23%.
`Cc1cc(C(F)(F)F)nc(C2CCN(C(=O)CO)CC2)n1`: the “Percent Effect” value is -4.597%.
Still for that read-out and setting: next, `CCOCc1ncn2c1CN(C(=O)Nc1ccccc1CC)CC2`: 3.671%; `Cc1cc(C)nc(Nc2nccnc2C2CCCN(CCO)C2)n1` (stereo unspecified): -0.8244%.
On to `C=Cn1ncc(CN2C[C@@H]3CCCN3C[C@H]2Cc2ccccc2)c1C`, for which the “Percent Effect” value is -1.399%.
`c1ccc(-c2noc(CCCN3CCCC3Cn3cncn3)n2)cc1` (stereo unspecified): for the setting “10 mM as filed; unlikely as a test dose”, the “Percent Effect” value was 40.22% and 41.76% and 47.25%.
Still for that read-out and setting: next, `O=C(Nc1cccnc1)C1Cc2nc(-c3ccsc3)sc2N1CC1CC1.O=C(O)C(F)(F)F` (stereo unspecified): 89.12% and 90.39% and 85.39%; `Cc1nc(CN(C)Cc2cc3c(cc2OC(F)F)OCO3)cs1`: -8.742% and -16.17%.
As to `O=c1cc(N2CCCC2)cnn1CCc1cccc(F)c1`, the “Percent Effect” value (10 mM as filed; unlikely as a test dose) was 40.92% and 61.99%.
As to `O=C(Cn1cnc2cc3c(cc21)OCCCO3)NCCc1ccccc1`, where the note is “10 mM as filed; unlikely as a test dose”, the “Percent Effect” value is 3.571% and -13.25% and -3.678%.
Still for that read-out and setting: the value for `c1ccc(-c2noc(CN3CCc4cncnc4C3)n2)nc1` was 68.57% and 81.28% and 66.45%; that for `Cc1ccccc1OCCC(=O)N1CCC(c2nncn2C)CC1` was 2.17% and -2.919% and 0.9191%; that for `O=C(Cc1ccc2c(c1)OCCO2)N1CCCC(n2cccn2)C1` (stereo unspecified) was 49.54% and 51.7% and 51.33%.
For the molecule `CCn1cc(NC(=O)NCCc2ccc3c(c2)OCCO3)cn1`, the “Percent Effect” value turned out to be -0.8103%.
Still for that read-out and setting: the value for `Cc1ccc(C(O)CN2CCN(Cc3nccn3C)CC2)cc1C` (stereo unspecified) was 1.122%; that for `Cc1nc(C)n(CC2CCCN(CCOc3ccc(C#N)cc3)C2)n1` (stereo unspecified) was -0.23%.
On the same count and under the same terms, the value for `Cc1cc(C)n(C2CN(CCC(=O)NC3CCCCC3)C2)n1` was -0.4038%.
